Test results as given in PubChem BioAssay (NCATS).
Records with an inconclusive call do not appear. A number with no mark means an inactive call. Calls come from the whole dose curve; as a rule, active = well fitted cell-killing curve with a large enough effect; inconclusive = small, poorly fitted or top-dose-only effect; inactive = no such curve, though single readings can be large or run the other way.

Assay: qHTS of pediatric cancer cell lines to identify multiple opportunities for drug repurposing: Primary screen for NB1643 cells (AID 1347099);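 note: plate controls were DMSO neutral control for no effect and bortezomib positive control for full effect; nearly all actives have a fitted effect of over 50% in size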
Conditions: NB1643 neuroblastoma viability, CellTiter-Glo luminescence, 48 h; series mostly up to 46 µM; activity change, negative = cytotoxic: at the top concentration
In short: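 Cells seeded at 500-1,000 cells/well in growth media, rested 5 hours at 37 degrees C, 5% CO2, then dosed; MIPE compounds at 11-point (from 0.78 nM) and NPC at 8-point (from 0.59 nM) final concentrations. Viability by CellTiter-Glo luminescence after 48 hours.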

| Structure (SMILES) | activity change, negative = cytotoxic |
| --- | --- |
| Cn1c(=O)c2c(ncn2CC(=O)O)n(C)c1=O | 15.8% |
| O=[N+]([O-])c1nccn1CO[C@@H](CO)[C@H](O)CO | -3.96% |
| CC(=O)OCC(=O)Nc1cc(C#N)cc(NC(=O)COC(C)=O)c1Cl | 23.2% |
| CC1(C)O[C@@H]2C[C@H]3[C@@H]4C[C@H](F)C5=CC(=O)C=C[C@]5(C)[C@@]4(F)[C@@H](O)C[C@]3(C)[C@]2(C(=O)CO)O1 | 3.51% |
| CCCC(=O)Nc1ccc(O)c(C(C)=O)c1 | 19% |
| O=[N+]([O-])c1cncn1CCN1CCOCC1 | 14.7% |
| CCOc1ncc(F)c(=O)[nH]1 | 6.52% |
| CCc1cc(S(=O)(=O)O)c2cc(C(C)C)cccc1-2 | 21.6% |
| Cc1ccccc1N1CCN(CCc2nnc3n2CCCC3)CC1 | 0.885% |
| CN1C(=O)c2ccccc2C1=O | 12.1% [at 92.7 µM] |
| Nc1nnnn1-c1ccccc1 | -0.827% |
| CCOC(=O)c1ccc(NC(=O)CN2CCCCC2)cc1 | 14.3% |
| Brc1ccccc1-c1ccccc1 | 15.7% [at 92.7 µM] |
| CCNC(=O)NCCCOc1cccc(CN2CCCCC2)c1 | -14.7% |
| CO/N=C(/C(=O)N[C@@H]1C(=O)N2C(C(=O)OCOC(=O)C(C)(C)C)=C(C)CS[C@H]12)c1csc(N)n1 | -4.69% |
| Cc1c(N)cccc1C(F)(F)F | 11% |
| OC[C@]1(O)OC[C@@H](O)[C@H](O)[C@@H]1O | 5.22% |
| COC(=O)c1cc(Cl)ccc1OC | 7.86% |
| CCCc1ncc(C(=O)O)s1 | 11.7% |
| CCOc1ccc(NS(=O)(=O)c2ccc(N)cc2)nn1 | 11.5% |
| CCCc1c2oc(C(=O)O)cc(=O)c2cc2c(=O)cc(C(=O)O)n(CC)c12 | 14.3% |
